Compound activity from PubChem BioAssay.
RECQ1 helicase: blocks DNA unwinding by human RECQ1; P46063; RECQ1 DNA unwinding, red fluorescence kinetic read; Potency, µM (series often up to 57.3 µM), for the others: at the highest dose activity, negative = inhibition, hits mostly inhibitors; 0.54% of 240,000 active; AID 2549;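 also: plate controls were vehicle for no effect and no enzyme for full effect; nearly all actives have a fitted effect of over 30% in size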
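RECQ1T1 50 nM; forked duplex (20 bp + 30-nt ss tails) 200 nM, ATP 2 mM final; pH 8.0, 2 mM MgCl2, 2.5 ug/ml poly(dI-dC); 15 min compound preincubation; discontinuous kinetic read over 2 h at RT.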
FEN1 inhibitor: inhibitors of human flap endonuclease 1 | P39748 | Recombinant FEN1 flap cleavage, fluorescence, 15 min | Potency, µM (titrated, usually from 114 µM), for the others: at the highest dose activity change, negative = inhibition, hits mostly inhibitors | 0.35% of 390,000 active; also: nearly all actives have a fitted effect of over 65% in size
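Nuclease activity of 10 nM FEN1 was measured after 15 min of room-temperature exposure to titrated compounds, by adding 50 nM flap substrate and reading plates at 0 and 15 min.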
L3MBTL1 block: L3MBTL1 (human) inhibition | Q9Y468 | AlphaScreen L3MBTL1–H3K9me1 peptide binding | Potency, µM (top dose mostly 57.1 µM), for inactives: top-dose activity, negative = inhibition, hits mostly inhibitors | 0.66% of 230,000 active | AID 485360; also: nearly all actives have a fitted effect of over 60% in size
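Read-out is AlphaScreen signal from streptavidin donor and nickel chelate acceptor beads (10 ug/mL final each) bridging L3MBTL1 (50 nM) and biotinylated K9-monomethylated H3(1-15) peptide (75 nM), after 30 min compound exposure at room temperature.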
WRN inhibitor: inhibitors of human WRN helicase; Q14191; WRN helicase unwinding, fluorescent forked duplex, kinetic; Potency, µM (series often up to 114 µM), for the others: top-dose activity change, negative = inhibition, actives largely listed as inhibitors; 0.46% of 360,000 active; AID 651768; also: nearly all actives have a fitted effect of over 55% in size
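Fluorescence dequenching readout, ex 525 nm/em 598 nm, kinetic mode: forked duplex DNA (100 nM final) with adjacent fluorophore and quencher unwound by WRN (20 nM final) with 2 mM ATP. Compound preincubation 15 min, room temperature.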
BLM inh: Bloom syndrome helicase (human) inhibition; P54132; Potency, µM (highest dose often 56.1 µM), inactives show at the highest dose activity change, negative = inhibition, usual class: inhibitors; 0.2% of 350,000 active; recombinant BLM DNA unwinding, fluorescence dequenching;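 also: plate controls were vehicle for no effect and no enzyme for full effect; nearly all actives have a fitted effect of over 35% in size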
Starred values were filed as active, the others as inactive; i = inactive; ? = inconclusive; . = no result given; [ ] = dose if it differs, or a comment. The list is not random: actives were taken first. Their share in the collection is about 0.99%. Calls follow the shape of the dose curve; as a rule, active = well fitted curve in the direction sought with a large enough effect; inconclusive = small, poorly fitted or top-dose-only effect, or another doubt; inactive = no such curve, though single readings can be large; an effect the other way counts as inactive or inconclusive. Unless noted, % is scaled to controls: 0 for no effect and ±100 for the full control effect; potency is read from the fitted curve at half-maximal effect.

SMILES | RECQ1 helicase | FEN1 inhibitor | L3MBTL1 block | WRN inhibitor | BLM inh
c1ccc(-c2cn(C[C@H]3CC[C@@H]([C@@H]4CC[C@H](Cn5cc(-c6ccccn6)nn5)O4)O3)nn2)nc1 | . | 7% | 2.5µM* | 4% | 0%
COCCN(C(=O)c1cc2c(s1)CCC2)c1c(N)n(CC(C)C)c(=O)[nH]c1=O | . | -2% | ? | 45µM* | .
O=C1OC(c2ccccc2)(c2cc(Br)c(O)c(Br)c2)c2ccccc21 (centres undefined) | . | -6% | . | -13% | .
O=c1cnnc(Nc2ccc(Nc3ccccc3)cc2)[nH]1 | -4% | -4% | . | -5% | -1%
CCN1/C(=C/c2ccc3cccc(C)c3[n+]2CC)Sc2ccccc21 | -29% | 40µM* | -11% | ? | ?
CCC1(O)CC2CN(CCc3c([nH]c4ccccc34)[C@@](C(=O)OC)(c3cc4c(cc3OC)N(C)C3[C@]45CCN4CC=C[C@@](CC)([C@@H](OC(C)=O)[C@]3(O)C(=O)OC)[C@H]45)C2)C1 (some centres undefined) | 14µM* | . | . | . | .
COc1cccc(NC(=O)C2CCN(S(C)(=O)=O)CC2)c1 | -16% | -3% | 1% | 32% | 0%
C=CCN1C(=O)C2(OCCO2)c2cc(C)ccc21 | . | -2% | . | 6% | -4%
O=C(N/N=C/C=C\c1ccco1)c1ccccn1 | ? | ? | 28µM* | 35µM* | ?
CC(=O)Nc1cccc(NC(=O)CSc2nnc(NC(=O)c3ccco3)s2)c1 | . | -7% | . | -36% | -3%
CC1(C)c2ssc(=S)c2-c2ccccc2N1C(=O)CSC1=NCCS1 | 3% | -18% | 14µM* | -8% | -5%
COc1ccc(NC(=O)C2CCC(CNS(=O)(=O)c3ccc(Br)s3)CC2)cc1OC (centres undefined) | . | -8% | . | . | -5%
Cc1cc(C(=O)COc2cc(F)ccc2[N+](=O)[O-])c(C)n1C1CC1 | -13% | -11% | -19% | -13%[57.1 µM] | -7%
O=C(C[n+]1ccccc1)Nc1c(Cl)cc(Cl)cc1Cl | 7% | -12% | 11µM* | -2% | -24%
Cc1[nH]n(-c2ccccc2)c(=O)c1N=Nc1ccc2c(c1)OCCO2 | -3% | 0% | ? | 2% | 2%
COc1ccc(NC(=O)CN2C(=O)C3(SCC(=O)N3c3ccccc3)c3ccccc32)cc1Cl (centres undefined) | . | -21% | . | . | -9%
Cc1cccc(N(C(=O)c2csnn2)C(C(=O)NC(C)(C)C)c2ccncc2)c1 (centres undefined) | -3% | -6% | 2% | -10% | 2%
CCOC(=O)C(Nc1ccc2ccccc2c1)C(=O)OCC | -1% | -24% | 28µM* | -11% | -25%
Oc1c(N=Nc2ccccn2)ccc2ccccc12 | i | ? | 11µM* | 56µM* | -8%
Cc1ccc(C(=O)O)cc1-c1ccc(C=C2C(=O)c3ccccc3C2=O)o1 | -10% | ? | 25µM* | -33%[11.6 µM] | 4%
COc1ccccc1NC(=O)CSCC(=O)N1c2ccccc2CCc2ccccc21 | -15% | -5% | -10% | 0% | -8%
C[N+](C)(C)c1ccc(/C=C/c2ccnc3ccccc23)cc1 | . | 45µM* | . | . | .
Cc1ccc(-c2n[nH]c(=S)n2/N=C/C=C\c2ccccc2[N+](=O)[O-])cc1 | -3% | -18% | . | ? | -27%
COc1cc(/C=C2/C(=O)NN(c3ccc(Cl)cc3)C2=O)ccc1OC(=O)c1ccco1 | -4% | -10% | 1% | 40µM* | -7%
Cc1oc2c(O)c(O)ccc2c(=O)c1-c1ccccc1 | 10µM* | -4% | . | -12% | -7%
SMILES | RECQ1 helicase | FEN1 inhibitor | L3MBTL1 block | WRN inhibitor | BLM inh
Cc1ccc(S(=O)(=O)Nc2ccc(O)c(Sc3ncn[nH]3)c2)cc1 | 23% | -9% | -2% | -1% | -5%
CC(C)c1nc(N2CCN(C(=O)c3ccccc3)CC2)c(C#N)c2c1COC(C)(C)C2 | i | -19% | 26%[11.4 µM] | 5% | -1%
S=c1[nH]nc(-c2n[nH]c3c2CCC3)n1/N=C/C=C/c1ccco1 | 13µM* | -26% | 28µM* | ? | -7%
COC(=O)c1ccccc1NC1=C/C(=N\S(=O)(=O)c2ccc(C(=O)O)cc2)c2ccccc2C1=O | . | 20µM* | . | ? | 20µM*
CCN(c1ccc(N=Cc2c(O)n(Cc3ccc(OC)cc3)c(=O)c3ccccc23)cc1)C(C)C | -20% | -27% | ? | 40µM* | -6%
Cc1cc(C)n(C(=O)c2ccc([N+](=O)[O-])cc2[N+](=O)[O-])n1 | -8% | -2% | -2% | -4% | 1%
CC[N+]1=C(C)C(C)(C)c2cc(C)ccc21 | 25µM* | ? | . | ? | -10%
Cc1cc2c(NC(=O)Nc3ccc(C(C)(C)C)cc3)cccc2nn1 | i | ? | -20% | -14% | -21%
CSc1nc(=S)c2[nH]c(=S)[nH]c2[nH]1 | 10% | -19% | -2% | 50µM* | -4%
O=C1NC(=S)N(C(=O)c2ccc(F)cc2)/C1=C/c1cccnc1 | -2% | -7% | 3% | ? | -4%
CSc1cccc(NC(=O)CN(C)S(=O)(=O)c2ccc3c(c2)CCCN3C(C)=O)c1 | . | 18% | . | . | 0%
Oc1ccc(N=Nc2c(O)ccc3ccccc23)cc1 | 35µM* | -21% | 18µM* | -26% | -22%
O=C(O)C1CCCCC1C(=O)Nc1cccc(Br)c1 (centres undefined) | . | -6% | 13µM* | 50µM* | .
COc1ccc2cc3[n+](cc2c1O)CCc1cc2c(cc1-3)OCO2 | . | . | . | 50µM* | .
O=c1c2c([N+](=O)[O-])cc([N+](=O)[O-])cc2sn1Cc1ccccc1 | . | ? | . | 20µM* | -7%
CCOC(=O)c1c(-n2cnnn2)sc2c1CCCC2 | 1% | 16% | 1% | -1% | -2%
Cc1ccc(S(=O)(=O)/N=C2\C=C(Nc3cccc(C(=O)O)c3)C(=O)c3ccccc32)c(C)c1 | . | 71µM* | . | ? | 25µM*
O=C1C=C(N2CCOCC2)c2ccccc2C1=O | . | -18% | -7%[2.29 µM] | -19% | 8.9µM*
Brc1cccc[n+]1CCC[n+]1ccccc1Br | . | 79µM* | . | . | .
COc1cc(/C=C2\SC(=S)NC2=O)ccc1OS(=O)(=O)c1ccccc1 | 2% | . | -23% | . | -17%
C[N+]1(CC(=O)c2ccc(Oc3ccc(C(=O)C[N+]4(C)CCOCC4)cc3)cc2)CCOCC1 | . | -10% | . | . | .
Cc1ccnc(N2CCCC(C(=O)Nc3ccc(C)c(C)c3)C2)n1 (centres undefined) | . | -8% | . | 3% | -5%
NC(=Nc1ccc(N)cc1)C(N)=Nc1ccc(N)cc1 | i | -23% | 32µM* | 2% | -1%
CCOC(=O)C1CCN(Cc2ccccc2C(F)(F)F)CC1 | -6% | -2% | 13% | 9% | -1%
Clc1nssc1=Nc1ccc(Br)cc1 | i | -20% | . | 40µM* | -4%
SMILES | RECQ1 helicase | FEN1 inhibitor | L3MBTL1 block | WRN inhibitor | BLM inh
CC[N+](C)(C)c1ccc(/C=C/c2ccc3ccccc3n2)cc1 | . | 45µM* | . | . | .
COc1ccc(S(=O)(=O)c2c(N)n(Cc3ccco3)c3nc4ccccc4nc23)cc1 | -10% | ? | 28µM* | 35µM* | ?
O=S(=O)(c1ccccc1)c1cc(O)ccc1O | i | 11% | -6% | -15% | -4%
Cc1cc(N)ccc1N1CCCC1 | -21% | 40µM* | -14% | 50µM* | -16%
CCCCn1c(O)c(/C=C/C=C/C=Nc2ccccc2)sc1=S | 32µM* | -19% | -16% | -21% | -25%
CC(=O)Oc1cc(O)c2c(=O)c(OC(C)=O)c(-c3ccc(OC(C)=O)c(OC(C)=O)c3)oc2c1 | . | 2.8µM* | . | ? | .
